From PubChem
MPTP inh: blocks calcium-induced mitochondrial swelling; isolated mouse mitochondria, Ca2+ swelling absorbance, 30 min; inhibition, % at 10 µM; 360,000 tested, 1.4% active; AID 602449;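 active = inhibition of 50% or more, scaled per plate between neutral and stimulator controls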;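 also: 0% = DMSO wells given calcium and 100% = 1 mM EGTA wells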
aDG glyco act: increases alpha dystroglycan glycosylation. Pro5-aDG cells, alpha-DG glycosylation AlphaScreen (IIH6); 0% Pro5, 100% B10-LARGE cell signal. activation, % at 10 µM. 360,000 tested, 0.22% active. AID 624168;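 active = activation of at least 8% versus controls, or a plate z-score of at least 8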;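 also: Pro5 are CHO cells carrying HIG-tagged alpha-DG that lacks glycosylation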
Cardio protect: protects H9c2 cardiomyocytes from peroxide injury | H2O2 injury protection, ATPLite, 2 h | protection from H2O2 cell death, % at 20 µM | 360,000 tested, 0.63% active | AID 588492;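 active = compounds giving at least 50% protection of heart cells from peroxide-induced death in the single-dose screen, raw or plate-pattern-corrected value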;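 also: 0% = DMSO wells with peroxide and 100% = DMSO wells without peroxide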
SUMO Mot1 rescue: inhibitors of SUMOylation pathway: yeast Mot1-301 growth rescue; S. cerevisiae Mot1-301 growth rescue, ATP luminescence, 38.5C; percent above DMSO median, 100 means doubled; 320,000 tested, 1% active; AID 2716; growth rescue, % at 18.8 µM;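 active = every valid replicate shows activation above 250% relative to neutral control wells; inactive = the rest, any valid replicate at or below 250%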;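 also: OY570 slx delta 5 strain wells were the positive control but not used for scaling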
Yeast superoxide: caloric restriction mimetics inhibiting age-related superoxide in yeast; superoxide response (% of plate mean), % at 10 µM; S. cerevisiae aged cells, superoxide DHE fluorescence; active compounds read low; 330,000 tested, 0.18% active;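 active = superoxide response under a set limit, about three screen SD below normal, cut at about 65% in these data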;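 also: yeast aged for seven days with compound at 30 °C before DHE staining; 100% = average MFI of all compound-treated wells on the plate with controls excluded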
FAS-TE inh: inhibitors of human fatty acid synthase thioesterase domain; P49327; inhibition, % at 15 µM; recombinant FAS-TE, OMFH fluorogenic substrate, fluorescence endpoint; 360,000 tested, 0.67% active; AID 602261;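 active = compounds whose normalised, plate-corrected inhibition of enzyme fluorescence in the single-dose primary screen is 50% or more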;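 also: 0% = DMSO with enzyme and 100% = substrate without enzyme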
Starred values were filed as active, the others as inactive; . = not tested or not shown. This is a sample that favours compounds with a hit; in the whole collection about 3.8% have one here.

SMILES | MPTP inh | aDG glyco act | Cardio protect | SUMO Mot1 rescue | Yeast superoxide | FAS-TE inh
CCN(c1ccccc1)S(=O)(=O)c1ccc(C(=O)Nc2cccc(NC(C)=O)c2)cc1 | -1.4 | 0.0 | -1.0 | 8.7 | 93.4 | 7.9
CCOC(=O)c1ccc(NC(=O)c2nc[nH]c2C(=O)NCCCCCNC(=O)OC(C)(C)C)cc1 | -1.9 | -0.1 | 79.2* | 1.8 | 97.1 | 26.6
C=CCNC1=C(Cl)C(=O)c2ccccc2C1=O | 0.9 | 9.7* | -11.5 | 36.8 | 146.7 | -2.2
c1ccc(-c2sc3ccccc3c2-c2ccc(OCCN3CCOCC3)cc2)cc1 | 2.4 | -0.3 | -5.5 | 407.0* | 88.5 | 23.5
COc1ccc(S(=O)(=O)Nc2ccc(N3CCOCC3)cc2)cc1 | -0.3 | 0.3 | -3.7 | 76.2 | 111.7 | -1.8
NS(=O)(=O)c1ccc(CNC(=O)c2ccc(NS(=O)(=O)c3ccc4[nH]c(=O)[nH]c4c3)cc2)cc1 | 2.4 | 0.1 | 0.7 | -7.6 | 89.7 | -5.5
O=S(=O)(Nc1c(F)cccc1F)c1ccc(Cl)nc1 | -0.7 | -0.1 | -0.5 | 280.1 | 100.7 | -4.9
COc1cccc(/C=N/Nc2nc(Nc3ccccc3)nc(-n3nc(C)cc3C)n2)c1O | 10.5 | -0.7 | 74.1* | -11.1 | 106.8 | 10.9
COc1ccc2c(Cl)c(C(=O)NC3CCS(=O)(=O)C3)sc2c1 (configuration not stated) | -1.4 | -0.3 | 9.0 | 9.2 | 102.7 | -9.8
O=C(Nc1cccc(Cl)c1)NC1CC2CCC(C1)N2Cc1ccco1 (configuration not stated) | -1.0 | 0.7 | -2.4 | -6.2 | 92.2 | -2.2
Cn1c(=O)c2cc(NC(=O)NCc3ccc(F)cc3)ccc2n1C | -0.2 | -0.2 | 0.6 | . | . | 3.1
CC(=O)Nc1cc(C)nn1-c1nc2ccccc2s1 | 18.1 | -0.4 | 52.4* | -5.8 | 103.7 | 0.6
O=C(CCNS(=O)(=O)c1ccc(F)c(Cl)c1)NCc1ccccc1F | 1.1 | 0.1 | 1.8 | 1.2 | 82.3 | 0.4
CCOC(=O)c1cnc2c(c(C)nn2C)c1Oc1ccccc1F | -2.0 | 0.1 | 0.9 | -4.5 | 88.9 | 6.5
O=C(CN(Cc1ccc2c(c1)OCO2)C(=O)CNC(=O)c1ccco1)NC1CCCCC1 | 0.3 | -0.2 | 2.6 | 334.8* | 87.6 | -2.8
Cc1cccc(CSC(=N)N)c1 | -1.1 | 0.1 | 6.2 | 8.7 | 100.2 | -10.5
c1ccc2c(c1)oc1c(Nc3ccc4c(c3)OCO4)ncnc12 | 7.5 | -0.1 | -16.2 | -0.4 | 87.7 | -6.4
O=C(NNc1cccc(Cl)c1)c1cccnc1Cl | 0.6 | 1.0 | 0.7 | 343.9* | 95.9 | 1.1
CCOc1ccc(NC(=O)c2cc3c(C)nc4ccccc4c3o2)cc1 | -1.1 | 0.0 | 61.0* | 202.8 | 104.2 | -2.4
NC(=S)N/N=C/c1c(O)ccc2ccccc12 | 6.9 | 0.6 | 56.7* | -22.3 | 98.6 | -4.8
O=C(CNC(=O)c1nc[nH]c1C(=O)N1CCNCC1)OCc1ccccc1 | 0.3 | -0.4 | 13.6 | -13.7 | 104.5 | -9.7
CCN(CC)C(=O)c1ccc2nc3ccccc3nc2c1 | -0.2 | 1.1 | -3.8 | 1.7 | 37.1* | -7.9
Cc1cc(-c2ccccc2)nc(N/N=C/c2ccccc2)n1 | -0.5 | 0.3 | -11.1 | 13.8 | 105.5 | 10.0
COc1cc([N+](=O)[O-])cc(/C=N/NC(=O)c2ccc(C)nc2)c1O | -14.0 | 0.0 | 62.4* | -19.7 | 115.8 | 17.4
COc1ccc(Cl)c2c1[nH]c1nc(SCc3ccccn3)nnc12 | 0.9 | 1.1 | 64.1* | -11.0 | 90.1 | 8.6
SMILES | MPTP inh | aDG glyco act | Cardio protect | SUMO Mot1 rescue | Yeast superoxide | FAS-TE inh
CC(C)C[C@@]12C(=O)N(c3cccc(F)c3)C(=O)N1[C@H](c1ccc(F)cc1)[C@@H]1C(=O)N(C3CCCCC3)C(=O)[C@@H]12 | -1.8 | 0.3 | -1.5 | 1.0 | 97.9 | 82.5*
CCOc1ccc(C(C)(C)C)cc1S(=O)(=O)n1nc(C)cc1C | 4.0 | 0.0 | 4.1 | 55.7 | 67.2 | 14.7
N#Cc1ccccc1CSc1nnc(Cc2ccccc2)o1 | 1.0 | -0.4 | -3.4 | 348.3* | 109.7 | 3.0
O=C1[C@H]2[C@@H](c3ccc(F)cc3)N3C(=O)N(c4cccc(Br)c4)C(=O)[C@@]3(Cc3ccc(Cl)cc3)[C@H]2C(=O)N1C1CCCCC1 | 0.5 | 0.4 | -10.6 | 6.0 | 108.1 | 34.9
O=S(=O)(c1ccccc1)c1nc(NCc2ccccc2)sc1Cl | 9.3 | 0.4 | -10.0 | 5.3 | 110.3 | 18.2
Cc1ccc(-c2csc(NCCn3c(-c4ccncc4)nc4ccccc43)n2)cc1 | 0.7 | 0.3 | 6.8 | -6.3 | 94.9 | 4.0
